Assay [1] in a line: qHTS RealTime-Glo MT Cell Viability Assay in HepG2 cells - 40 hour (AID 1224870). Also: nearly all actives have a fitted effect of over 50% in size. Also: potency is read from the fitted curve at half-maximal effect. The gist of the method: (§1)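 HepG2 cells (600/well) mixed with RealTime-Glo MT reagent, settled 5 h at 37 C/5% CO2 before compound addition. Nonlytic NanoLuc luminescence from viable-cell prosubstrate reduction read repeatedly during 40 h treatment at 37 C.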
A short description of assay [2]: qHTS RealTime-Glo MT Cell Viability Assay in HepG2 cells - 8 hour (AID 1224873). Also: nearly all actives have a fitted effect of over 55% in size. Also: potency is read from the fitted curve at half-maximal effect. The gist of the method:
as §1
On the technique in general: In qHTS, concentration-response curves come from the screen itself.

A short description of assay [3]: qHTS RealTime-Glo MT Cell Viability Assay in HEK293 cells - 40 hour (AID 1224874). Also: nearly all actives have a fitted effect of over 50% in size. Also: potency is read from the fitted curve at half-maximal effect. The note with it: RealTime-Glo luminescence; max response: active compounds read low. The gist of the method:
(§2)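 Cells were seeded together with NanoLuc luciferase and a prosubstrate that viable cells reduce to a luciferase substrate. After a 5 h incubation at 37 C/5% CO2, compounds were added and luminescence was measured repeatedly during 40 h of treatment.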

The nature of assay [4]: A CellTox Green Cytotoxicity Assay to monitor cytotoxicity in HepG2 cells - 24 hour (AID 1224878). Also: nearly all actives have a fitted effect of over 45% in size. Also: potency is read from the fitted curve at half-maximal effect. The gist of the method:
(§3)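 Read-out is fluorescence of a cyanine dye excluded from live cells that stains DNA of dead HepG2 cells, with signal proportional to cytotoxicity. Plates were read at 0, 8, 16, 24, 32 and 40 h after compound addition.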

Assay [5] is described as follows: A CellTox Green Cytotoxicity Assay to monitor cytotoxicity in HepG2 cells - 40 hour (AID 1224879). Also: nearly all actives have a fitted effect of over 40% in size. Also: potency is read from the fitted curve at half-maximal effect. In short, it runs like this:
as §3

Assay [6] in a line: qHTS RealTime-Glo MT Cell Viability Assay in HEK293 cells - 0 hour (AID 1224880). Also: top concentration of the series differs between compounds; nearly all actives have a fitted effect of over 45% in size. The gist of the method:
as §2

The nature of assay [7]: A CellTox Green Cytotoxicity Assay to monitor cytotoxicity in HepG2 cells - 0 hour (AID 1224882). Also: nearly all actives have a fitted effect of over 35% in size. Also: potency is read from the fitted curve at half-maximal effect. In short, it runs like this: as §3
The nature of assay [8]: qHTS assay to identify small molecule agonists of the estrogen related receptor (ERR) signaling pathway from Tox21 library (AID 1224849; calls by dose curve; also: nearly all actives have a fitted effect of over 15% in size). The note with it: ERR reporter cell line, ONE-Glo luciferase, 18 h; at 92.4 µM (top of the series) unless noted. In short, it runs like this: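 ERR cells, 6 h pre-incubation 37 C/5% CO2; cpd in DMSO pinned; 18 h 37 C; ONE-Glo added, 30 min RT; luminescence read. Agonist mode, qHTS.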

A short description of assay [9]: qHTS RealTime-Glo MT Cell Viability Assay in HepG2 cells - 24 hour (AID 1224867). Also: nearly all actives have a fitted effect of over 50% in size. Also: potency is read from the fitted curve at half-maximal effect. The gist of the method:
(§4)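 Cells + NanoLuc/prosubstrate dispensed (600 cells/well) → 5 h at 37 C/5% CO2 → compounds in DMSO transferred → 40 h incubation at 37 C, luminescence read at 0, 8, 16, 24, 32, 40 h.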

A short description of assay [10]: qHTS RealTime-Glo MT Cell Viability Assay in HEK293 cells - 32 hour (AID 1224868). Also: nearly all actives have a fitted effect of over 50% in size. Also: potency is read from the fitted curve at half-maximal effect. In short, it runs like this:
(§5)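 Tox21 10K qHTS, HEK293, 600 cells/well, RealTime-Glo reagent co-dispensed with cells; 5 h preincubation, compound by pintool, 37 C, luminescence at 0–40 h.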

Assay [11] is described as follows: A CellTox Green Cytotoxicity Assay to monitor cytotoxicity in HEK293 cells - 0 hour (AID 1224869). Also: nearly all actives have a fitted effect of over 50% in size. Also: potency is read from the fitted curve at half-maximal effect. The gist of the method: (§6)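 Nonlytic real-time cytotoxicity: HEK293 + CellTox Green reagent plated, 5 h preincubation, pintool compound addition (23 nL in DMSO), 37 C for 40 h, fluorescence measured at successive time points.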
A short description of assay [12]: A CellTox Green Cytotoxicity Assay to monitor cytotoxicity in HEK293 cells - 40 hour (AID 1224871). Also: nearly all actives have a fitted effect of over 45% in size. Also: potency is read from the fitted curve at half-maximal effect. The gist of the method: as §6
Assay [13] in a line: qHTS RealTime-Glo MT Cell Viability Assay in HEK293 cells - 16 hour (AID 1224872). Also: nearly all actives have a fitted effect of over 50% in size. Also: potency is read from the fitted curve at half-maximal effect. The gist of the method: as §5
The nature of assay [14]: A CellTox Green Cytotoxicity Assay to monitor cytotoxicity in HEK293 cells - 24 hour (AID 1224875). Also: nearly all actives have a fitted effect of over 45% in size. Also: potency is read from the fitted curve at half-maximal effect. The gist of the method:
as §6

The nature of assay [15]: A CellTox Green Cytotoxicity Assay to monitor cytotoxicity in HepG2 cells - 16 hour (AID 1224876). Also: nearly all actives have a fitted effect of over 45% in size. Also: potency is read from the fitted curve at half-maximal effect. The gist of the method:
as §3

A short description of assay [16]: qHTS RealTime-Glo MT Cell Viability Assay in HepG2 cells - 32 hour (AID 1224877). Also: nearly all actives have a fitted effect of over 55% in size. Also: potency is read from the fitted curve at half-maximal effect. In short, it runs like this: as §4
Assay [17] in a line: qHTS assay to identify small molecule antagonists of the estrogen related receptor (ERR) signaling pathway from Tox21 library (AID 1224848). Also: nearly all actives have a fitted effect of over 50% in size. Also: potency is read from the fitted curve at half-maximal effect. The gist of the method: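 Luminescent reporter read-out (ONE-Glo) from NTP's ERR cell line after 18 h treatment at 37 C with DMSO-dissolved Tox21 compounds; cells pre-plated 6 h beforehand at 2,000 per well.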
Assay [18] is described as follows: A CellTox Green Cytotoxicity Assay to monitor cytotoxicity in HEK293 cells - 32 hour (AID 1224881). Also: nearly all actives have a fitted effect of over 40% in size. Also: potency is read from the fitted curve at half-maximal effect. In short, it runs like this:
as §6

Unmarked numbers belong to inactive results. Results filed as inconclusive are left out. Calls of active or inactive are those of the source. Unless noted, calls follow the shape of the dose curve; as a rule, active = well fitted curve in the direction sought with a large enough effect in the repeat runs; inconclusive = weak or mixed curves; inactive = no such curve, though single readings can be large; an effect the other way counts as inactive or inconclusive.
% is scaled to controls: 0 for no effect and ±100 for the full control effect.

Take `CC(=O)[O-].CC(=O)[O-].O.O.[Cd+2]`: the Potency entry in assay [1], in assay [2], in [6] and in assay [7] was “inactive” each time. Besides, the Potency in assay [3] is 15.3 µM (active); in assay [4], 48.3 µM (active); in assay [5], 27.2 µM (active).

As to `S=C=Nc1cccc2ccccc12`, the activity change, positive = activation in [8] was -54.3%. Further, the Potency entry in [9], in assay [10], in assay [11], in [1], in assay [12] and in [13] was “inactive” each time. Besides, the Potency entry in assay [2], in assay [14], in assay [15], in [16], in [4] and in assay [6] was “inactive” in each case. Further, the Potency entry in assay [7] was “inactive”. In [3], the max response is 2.28%.

`BrC(Br)C(Br)(Br)Br`: the Potency entry in assay [9], in assay [11], in [1], in assay [2], in assay [15] and in assay [16] was “inactive” in each case. The Potency entry in [6] was “inactive”. The Potency is 43.9 µM (active) in assay [10], 55.3 µM (active) in [12], 43.9 µM (active) in assay [13] and 27.7 µM (active) in assay [3].

In the case of `OC(c1ccc(Cl)cc1)(c1ccc(Cl)cc1)C(Cl)(Cl)Cl`, the Potency result in [17], in [9], in assay [11], in assay [1], in assay [2] and in [14] was “inactive” in each case. The Potency entry in assay [15], in assay [16], in [4], in [5], in assay [6] and in assay [7] was “inactive” each time. In addition, in assay [12], the Potency was 49 µM (active).

Turning to `Clc1ccc(CCC(Cn2ccnc2)Sc2c(Cl)cccc2Cl)cc1` (stereo not given), the results for the Potency in assay [17] and in assay [10] were 18.8 µM (active) and 9.52 µM (active), respectively. The activity change, positive = activation in [8] is -61.6% [at 42.5 µM]. Further, the Potency result in assay [11], in [1], in [12], in [14], in [6] and in assay [18] was “inactive” each time.

`Cc1cc(C)c(C2=C(OC(=O)CC(C)(C)C)C3(CCCC3)OC2=O)c(C)c1`: the Potency result in [17], in [9], in assay [10], in assay [11], in assay [1] and in [12] was “inactive” each time. For the same molecule, the Potency result in [13], in assay [2], in [14], in assay [15], in assay [16] and in [4] was “inactive” in each case. Besides, the Potency entry in assay [5], in [6], in assay [18] and in [7] was “inactive” throughout. For the same molecule, the activity change, positive = activation in assay [8] is -1.28%. Further, the max response in [3] was -6.03%.

On to `Fc1ccc(Oc2ccnc3cc(Cl)cc(Cl)c23)cc1`, for which the Potency entry in assay [9], in [11], in assay [1], in [12], in [2] and in [14] was “inactive” throughout. Also, the Potency result in assay [15], in [16], in assay [4], in [6], in assay [18] and in [7] was “inactive” throughout. Besides, the figures for the Potency in assay [10], in [13] and in assay [3] were 11 µM (active), 7.76 µM (active) and 9.77 µM (active), respectively.

`C=CC(=O)OCC(COC(=O)C=C)(COC(=O)C=C)COC(=O)C=C`: the activity change, positive = activation in [8] was -79.4%. In addition, the Potency in [9] is 6.16 µM (active); in assay [10] it was 3.89 µM (active); in assay [1], 5.49 µM (active); in [12], 19.5 µM (active); in assay [13] it was 3.89 µM (active); in assay [2], 3.09 µM (active). Also, the Potency in [3] was 3.89 µM (active); in assay [16], 5.49 µM (active); in [4], 49 µM (active); in assay [18], 27.5 µM (active). Also, the Potency result in assay [11], in [6] and in assay [7] was “inactive” each time.

Take `CC(C)OC(=S)S`: the Potency result in assay [9], in assay [10], in [11], in assay [1], in assay [12] and in assay [2] was “inactive” throughout. The Potency entry in assay [14], in [15], in assay [16], in [4], in [6] and in [18] was “inactive” in each case. Further, in [7], the Potency entry was “inactive”. The max response in [3] was 12.1%.

With `O=C(Nc1ccc2[nH]ccc2c1)c1cc2cc(F)ccc2n1Cc1cccc(F)c1`, in [8], the activity change, positive = activation was -52.2%. For the same molecule, the Potency entry in [10], in assay [11], in assay [12], in assay [13], in assay [14] and in assay [15] was “inactive” in each case. Besides, the Potency entry in [4] and in assay [6] was “inactive” throughout.

With `CC(C)Oc1cccc(NC(=O)c2ccccc2C(F)(F)F)c1`, the Potency in assay [17] was 24.3 µM (active); in assay [10] it was 24.5 µM (active); in [11], 43.6 µM (active); in [12], 61.6 µM (active); in assay [14], 19.5 µM (active); in assay [15], 43.6 µM (active). For the same molecule, the results for the Potency in assay [4], in [5] and in assay [7] were 43.6 µM (active), 43.6 µM (active) and 49 µM (active), respectively. In addition, the activity change, positive = activation in [8] was -38.3%. The Potency entry in assay [9], in [1], in assay [16] and in assay [6] was “inactive” in each case.

For `CC(C)[C@H](C(=O)OC(C#N)c1cccc(Oc2ccccc2)c1)c1ccc(OC(F)F)cc1` (stereo not given in full), the Potency in [17] was 15.4 µM (active). Moreover, in assay [8], the activity change, positive = activation was -19.1%. Further, the Potency result in assay [9], in [10], in assay [11], in [1], in assay [12] and in assay [13] was “inactive” each time. Further, the Potency result in assay [14], in assay [15], in assay [4], in assay [5], in assay [6] and in assay [18] was “inactive” in each case. In addition, the Potency entry in assay [7] is “inactive”. In addition, in assay [3], the max response is -16.8%.

Values taken from PubChem BioAssay (Tox21).
